Screens as filed in PubChem BioAssay.
Sampled rows, rich in hits. Any-hit rate of the full collection: about 5%.
Tb PYK inh – T. brucei pyruvate kinase inhibition; Q57TT1; Potency, µM (highest dose often 76.8 µM), usual class: inhibitors; TbPYK enzyme, Kinase-Glo Plus ATP luminescence, 45 min; AID 624173; 0.12% of 410,000 active; further: nearly all actives have a fitted effect of over 50% in size
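T. brucei PYK with substrate was exposed to pin-transferred compounds across a concentration series, then started with 130 uM ADP (final). After 45 min at room temperature, Kinase-Glo Plus luminescence was read, normalized and curve-fitted.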
HCMV inh – human cytomegalovirus inhibition; AID 1259415; 4.5% of 410,000 active; activity change, negative = inhibition, % at 57.5 µM; HFF cells, HCMV-luciferase reporter, 72 h; stronger effect = lower value; in the data active means activity change below about -60%; inconclusive means no clear call, values can overlap the other calls; inactive means above about -39%
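Luciferase read-out from HCMV-luciferase-infected HFFs (MOI 1 PFU/cell) 72 h post infection at 37C; compounds added after 16 h cell attachment; activity normalized between buffer-only basal and Salinomycin (10uM) inhibitor controls.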
LmPK inh – inhibitors of Leishmania mexicana pyruvate kinase | purified LmPK, Kinase-Glo ATP luminescence, 1 h | 0.37% of 290,000 active | Q27686 | Potency, µM (series often up to 57.5 µM), most hits filed as inhibitors
Target sequence (Q27686 whole entry, looked up): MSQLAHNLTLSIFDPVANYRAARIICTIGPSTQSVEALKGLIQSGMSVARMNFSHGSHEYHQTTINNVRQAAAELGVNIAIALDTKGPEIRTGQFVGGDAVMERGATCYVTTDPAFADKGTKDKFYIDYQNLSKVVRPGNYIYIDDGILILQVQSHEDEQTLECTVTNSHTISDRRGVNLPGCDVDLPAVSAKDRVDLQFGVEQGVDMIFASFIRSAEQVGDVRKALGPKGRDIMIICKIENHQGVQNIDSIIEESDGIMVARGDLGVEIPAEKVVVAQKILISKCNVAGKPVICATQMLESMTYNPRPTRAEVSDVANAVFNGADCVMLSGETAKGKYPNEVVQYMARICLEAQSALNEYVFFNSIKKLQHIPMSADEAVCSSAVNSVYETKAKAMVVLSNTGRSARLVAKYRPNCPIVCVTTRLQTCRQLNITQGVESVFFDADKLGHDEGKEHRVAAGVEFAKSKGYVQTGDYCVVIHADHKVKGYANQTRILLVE
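qHTS format; LmPK 0.1 nM; substrates PEP 0.5 mM and ADP 0.1 mM. One-hour room-temperature incubation, then coupled luciferase luminescence; 0.5 nM enzyme wells mark activation.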
VACV mCherry inh – inhibitors of vaccinia virus infection (mCherry reporter signal) | AID 720579 | Potency, µM (top dose mostly 36.5 µM), actives largely listed as inhibitors | 0.63% of 310,000 active | Vaccinia virus mCherry reporter infection, fluorescence; calls by dose curve; tested in A549 cells; further: nearly all actives have a fitted effect of over 35% in size
VACV Venus inh – inhibitors of vaccinia virus (Venus reporter). Vaccinia virus Venus reporter expression, fluorescence. Potency, µM (doses to about 36.5 µM), actives largely listed as inhibitors. 0.46% of 330,000 active. AID 720580; calls by dose curve; tested in A549 cells; further: nearly all actives have a fitted effect of over 30% in size
Large screens that a line does not name were inactive; ! = a repeat was not active. Unless noted, the call rests on the fitted dose curve; in most records, active means well fitted curve in the direction sought with a large enough effect; inconclusive means small, poorly fitted or top-dose-only effect, or another doubt; inactive means no such curve, though single readings can be large; an effect the other way counts as inactive or inconclusive.

CC1CCCCN1Cc1c(O)ccc2c(=O)c(-c3ccc(Cl)cc3)coc12 (stereo unspecified)	none
O=c1[nH]c(=O)n(-c2ccc(F)cc2)c2c1C(C(F)(F)F)(C(F)(F)F)N=C(c1ccc(F)cc1)N2	HCMV inh -99.4, VACV mCherry inh inconclusive, VACV Venus inh inconclusive
Cc1cc(C)nc(/N=C(\N)Nc2ccc(F)c([N+](=O)[O-])c2)n1	HCMV inh inconclusive (no result: VACV mCherry inh, VACV Venus inh)
Cc1ccc(C2=NC(C(F)(F)F)(C(F)(F)F)c3c(n(-c4ccc(F)cc4)c(=O)[nH]c3=O)N2)cc1	VACV mCherry inh inconclusive, VACV Venus inh inconclusive
CCOC(=O)C1(Cc2ccccc2C)CCCN(C(=O)c2ccc3nccnc3c2)C1 (stereo unspecified)	none
Cn1c(SCC(=O)NC(C)(C)C)nnc1-c1ccc(C(C)(C)C)cc1	HCMV inh -60.5
c1ccc(-c2noc(-c3ccc4c(c3)OCO4)n2)nc1	Tb PYK inh 11µM, HCMV inh -81, LmPK inh 3.2µM
COc1ccc(N(CC(=O)Nc2ccc(Cl)cc2)S(=O)(=O)c2c(C)n[nH]c2C)cc1	HCMV inh inconclusive (no result: VACV mCherry inh, VACV Venus inh)
COc1cccc(CNC(=O)CNC(=S)N(Cc2ccccc2)Cc2ccccc2F)c1	HCMV inh -66
C=CCN1C(=O)/C(=C/c2cccs2)C(=O)NC1=S	Tb PYK inh 35µM
c1cncc(CNc2ncnc3ccc(-c4ccc5c(c4)OCCO5)cc23)c1	none (no result: LmPK inh, VACV mCherry inh, VACV Venus inh)
Cn1c(SCC(=O)N2CCN(c3ccccc3)CC2)nnc1-c1ccccc1	none
O=C(CNC(=S)N(Cc1ccccc1)Cc1ccccc1F)NCc1ccccc1	HCMV inh inconclusive
COc1ccc(-c2cc3c(=O)n(CC(=O)Nc4cccc(Cl)c4)ncn3n2)cc1	none (no result: VACV mCherry inh, VACV Venus inh)
Cc1cccc(C(=O)NC(=S)NNC(=O)c2ccc(Cl)cc2)c1	HCMV inh -84, VACV Venus inh inconclusive
Oc1ccccc1-c1nnc(SCCN2CCOCC2)n1Cc1ccccc1	HCMV inh -63.9, VACV mCherry inh inconclusive, VACV Venus inh inconclusive
COc1cccc(-c2sc3ccccc3c2-c2ccc(OCCN(C)C)cc2)c1	VACV mCherry inh 14µM, VACV Venus inh inconclusive (no result: LmPK inh)
CCS(=O)(=O)Nc1ccc(C2=NN(C(=O)c3ccco3)C(c3ccc(Cl)o3)C2)cc1 (stereo unspecified)	VACV mCherry inh inconclusive, VACV Venus inh inconclusive (no result: LmPK inh)
CC[C@H]1CN2CCC1C[C@H]2[C@H](O)c1ccnc2ccc(OC)cc12 (stereo partly specified)	HCMV inh -68 (no result: LmPK inh)
CCOc1ccc(/C=N/NC(=S)NC2CC3C=CC2C3)cc1 (stereo unspecified)	HCMV inh inconclusive (no result: VACV mCherry inh, VACV Venus inh)
O=C(C1CCN(S(=O)(=O)c2cccc3cccnc23)CC1)N1CC=C(c2ccccc2)CC1	none (no result: Tb PYK inh, HCMV inh, VACV mCherry inh, VACV Venus inh)
CCCCCc1cc(=O)oc2c(C(CCN3CCCC3)c3cc(OC)c(OC)c(OC)c3)c(OC)cc(OC)c12 (stereo unspecified)	VACV mCherry inh 14µM, VACV Venus inh 16µM
COC(=O)C1=C(C)NC(=O)CC1c1cccc(Cl)c1Cl (stereo unspecified)	none
CCc1ccc(-c2nc(SCC(=O)c3c(N)n(C4CC4)c(=O)[nH]c3=O)n[nH]2)cc1	none (no result: LmPK inh, VACV mCherry inh, VACV Venus inh)
C[N+](C)(C)CC1CCCC(C[N+](C)(C)C)C1=O (stereo unspecified)	none (no result: LmPK inh)
O=c1c2ccccc2nc(COc2ccccc2)n1/N=C/c1ccc(O)cc1O	HCMV inh -95.9 (no result: VACV mCherry inh, VACV Venus inh)
COCCCNC(=O)CSc1nc(-c2ccc(OC)cc2)[nH]c1-c1ccc(OC)cc1	HCMV inh -112 (no result: LmPK inh)
Cc1cccc(N=C2NN=C(c3ccc4c(c3)OCCO4)CS2)c1	none (no result: VACV mCherry inh, VACV Venus inh)
O=C(C1CCC1)N1CCc2cc(S(=O)(=O)Nc3ccc4c(c3)OCCO4)ccc21	HCMV inh -82, VACV Venus inh inconclusive
Brc1ccc2[nH]cc(/C=N/N3CCCCC3)c2c1	HCMV inh -84
CC(=O)NC(c1ccco1)c1ccc2cccnc2c1O (stereo unspecified)	VACV Venus inh inconclusive (no result: HCMV inh, VACV mCherry inh)
O=C(C1CCN(S(=O)(=O)c2ccc(F)cc2)CC1)N1CC=C(c2ccccc2)CC1	HCMV inh -101 (no result: VACV mCherry inh, VACV Venus inh)
CCOc1ccc2oc(C(=O)NCc3nc4ccccc4[nH]3)c(C)c2c1	none
CCCN1C(=O)S/C(=C/c2ccc(N3CCOCC3)o2)C1=O	HCMV inh -79, VACV mCherry inh inconclusive
Cc1nc(C(=O)NNC(=O)c2ccc(Cl)cc2)cs1	HCMV inh -101
CCN(CC)C(=O)c1c(C)[nH]c(=S)c(C#N)c1-c1ccco1	Tb PYK inh 5.62µM
COc1ccc(N(C(C)C(=O)N2CCCC2)S(C)(=O)=O)cc1 (stereo unspecified)	none (no result: VACV mCherry inh, VACV Venus inh)
O=C(CN1c2ccccc2Sc2ccccc21)NNC(=O)Nc1cccc(Cl)c1	HCMV inh -73, VACV mCherry inh inconclusive, VACV Venus inh inconclusive
CCCCCc1cc(=O)oc2c(C(CCN3CCCC(C)C3)c3ccc(OC)cc3)c(OC)cc(OC)c12 (stereo unspecified)	VACV Venus inh inconclusive
CC1=NN(c2ccccc2)C(=O)/C1=C/c1cc(C)n(C2CC2)c1C	HCMV inh -68
O=C(CC(c1ccccc1)c1ccco1)N1CCCCC1 (stereo unspecified)	none (no result: Tb PYK inh, HCMV inh, VACV mCherry inh, VACV Venus inh)
CCCN1C(=O)S/C(=C\c2ccc(N3CCOCC3)o2)C1=O	Tb PYK inh inconclusive, VACV mCherry inh inconclusive
Cn1c(SCC(=O)N2CCN(c3ccccc3)CC2)nnc1-c1c[nH]c2ccccc12	HCMV inh -80, VACV Venus inh inconclusive
CC(NC(=O)c1ccccc1F)c1nnc(SCC(=O)NC2CCCC2)n1C (stereo unspecified)	HCMV inh -64.2
OCCCNCc1ccc(Cl)cc1Cl	none
CCOC(=O)c1[nH]c2ccccc2c1NC(=O)NC1CCCCC1	none
Nc1c(C(=O)NCc2ccco2)c2nc3ccccc3nc2n1CCN1CCOCC1	HCMV inh -94.5 (no result: VACV mCherry inh, VACV Venus inh)
CCOC(=O)c1c(Nc2ccc(Cl)cc2)sc(/C=C2\C=Nc3ccccc32)c1O	HCMV inh -73!
O=C(/C=C/c1ccc(S(=O)(=O)N2CCOCC2)cc1)Nc1ccc(F)c(F)c1F	none (no result: LmPK inh)
COc1cccc(-c2sc3ccccc3c2-c2ccc(OCCN3CCCC3)cc2)c1	VACV mCherry inh inconclusive, VACV Venus inh 13µM (no result: LmPK inh)
